Data from PubChem BioAssay (NCI).
About 79,000 compounds went through this panel and 15% of them were active in at least one assay; those are over-represented in the sample as a whole. Cut-off read from the data, not from the text of the source: active = growth inhibition above about 70%; inactive = the rest. Where a SMILES comes first, the peptide text is derived from it. Bridges are numbered along the chain shown (N, C = ends).

Assays:
[1] = NCI Yeast Anticancer Drug Screen. Data for the rad50 strain (AID 155);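 note: 0% = growth of vehicle-only cultures of the same strain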; details: S. cerevisiae rad50 strain growth inhibition; at 50.0 µM; stronger effect = higher value
How it was run: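 Genetically altered yeast (DNA repair pathway); compound treatment; growth inhibition vs vehicle ctrl.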

[2] = NCI Yeast Anticancer Drug Screen. Data for the mec2-1 strain (AID 157); details: S. cerevisiae mec2-1 strain, at 50.0 µM, stronger effect = higher value
How it was run: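 Vehicle-treated cultures served as reference for growth inhibition of compound-exposed mec2-1 yeast.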

[3] = NCI Yeast Anticancer Drug Screen. Data for the sgs1 mgt1 strain (AID 161);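 note: 0% = growth of cultures given vehicle only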; details: S. cerevisiae sgs1 mgt1 strain, at 50.0 µM, stronger effect = higher value
How it was run: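 Inhibition of yeast growth, normalised to vehicle-treated controls, is reported for a strain bearing genetic alterations in DNA damage repair.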

[4] = NCI Yeast Anticancer Drug Screen. Data for the cln2 rad14 strain (AID 165);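 note: 0% = growth equal to vehicle treated cultures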; details: S. cerevisiae cln2 rad14 strain, at 50.0 µM, stronger effect = higher value
How it was run: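 Each compound was tested on cln2 rad14 yeast. Inhibition of growth was calculated against vehicle-exposed controls.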

[5] = NCI Yeast Anticancer Drug Screen. Data for the bub3 strain (AID 167); details: S. cerevisiae bub3 mutant strain, at 50.0 µM, stronger effect = higher value
How it was run: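 Yeast carrying a defined mutation is treated with each compound, and growth is compared with that of vehicle-exposed cells to give inhibition.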

[6] = NCI Yeast Anticancer Drug Screen. Data for the mlh1 rad18 strain (AID 175); details: S. cerevisiae mlh1 rad18 strain growth inhibition; at 50.0 µM; stronger effect = higher value
How it was run: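 Vehicle-treated cultures served as the reference for growth inhibition in a yeast strain carrying DNA damage repair alterations exposed to each compound.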

Measured: growth inhibition

CN1C(=O)C(C)(O)Sc2ccccc21 (stereo unspecified)
inactive: [1] -1.2% | [2] -19.4% | [3] -36.2% | [4] -17.9% | [5] -9.2% | [6] 0.1%

O=C(CNS(=O)(=O)c1ccccc1)c1ccc(Cl)cc1Cl
inactive: [1] 31.6% | [2] 36.2% | [3] 53% | [4] 22.3% | [5] 54.5% | [6] 53.8%

COc1cc(C(=O)O)c(C(=O)O)cc1OC
inactive: [1] 2.6% | [2] 21.4% | [3] 20.5% | [4] -29.1% | [5] 2.45% | [6] 0.5%

CCCCN(CCCC)CC(O)c1cc(-c2cccc(I)c2)nc2c(Cl)cc(Cl)cc12 (stereo unspecified)
inactive: [1] 38.6% | [2] 4.4% | [3] -4.75% | [4] -11.1% | [5] -6.15% | [6] 29.3%

CCOC(=O)C1CSSCC(N)C(=O)N1 (stereo not drawn) (H-Cys-Cys-OEt; disulfide 1-2; configuration not given here)
inactive: [1] 5.65% | [2] -1.25% | [3] -11.6% | [4] -48.8% | [5] -11.6% | [6] 4.7%

O=C(O)/C=C/n1c2ccccc2c(=O)c2ccccc21
inactive: [1] -10.1% | [2] -13.8% | [3] -20.9% | [4] 8.9% | [5] -7.7% | [6] -15%

CC(=Nc1cccc2ccccc12)c1c(O)cc(C)oc1=O
inactive: [1] 20.4% | [2] 12.2% | [3] 15.2% | [4] 20.9% | [5] 16.1% | [6] 14.1%

CCOC(=O)C/C(C)=N/NS(=O)(=O)c1ccc(NC(C)=O)cc1
inactive: [1] -7.6% | [2] -19.6% | [3] 8.25% | [4] -9.3% | [5] -27.3% | [6] -24.8%

CC1CC(N2CSC(=S)N(C3CC(C)CC(C)(C)C3)C2)CC(C)(C)C1 (stereo unspecified)
inactive: [1] -17.2% | [2] -16.2% | [3] -4.55% | [4] 9.5% | [5] 3.9% | [6] -0.4%

Cc1cnc(Sc2ncccc2[N+](=O)[O-])nc1
inactive: [1] 33% | [2] 5.75% | [3] 22.8% | [4] 25.6% | [5] -3.1% | [6] 6.7%

O=C1CSSCC(=O)Nc2ccccc2N1
inactive: [1] 6.35% | [2] 0.5% | [3] -0.2% | [4] 16.2% | [5] 19.4% | [6] -4%

CCCCCCCCCCCCCCCC(=O)OCC1OC(OC(=O)CCCCCCCCCCCCCCC)C(OC(=O)CCCCCCCCCCCCCCC)C(OC(=O)CCCCCCCCCCCCCCC)C1OC(=O)CCCCCCCCCCCCCCC (stereo unspecified)
inactive: [1] -19.8% | [2] -25.8% | [3] -19.9% | [4] -7.05% | [5] -24.7% | [6] -14.8%

C=CC1(C)CCC2C(=CCC3C2(C)CC(O)C(O)C3(C)COC2OC(C(=O)O)C(O)C(O)C2O)C1 (stereo unspecified) (tested in a mixture with another compound)
inactive: [1] 16.1% | [2] -3.55% | [3] -6.9% | [4] 18.3% | [5] 4.95% | [6] -67.3%

O=C(OCc1ccccc1)C1CCCN1C(=O)C(CSC(c1ccccc1)(c1ccccc1)c1ccccc1)NC(c1ccccc1)(c1ccccc1)c1ccccc1 (stereo unspecified)
inactive: [1] -5.5% | [2] -1.35% | [3] -0.8% | [4] -11.3% | [5] -7.55% | [6] 24.6%

C=CCc1cc(C(=O)O)ccc1OC
inactive: [1] -36.4% | [2] -23.6% | [3] -16.1% | [4] -1.7% | [5] -30.4% | [6] -13.9%

CCOC(=O)Nc1c2ccccc2c(NC(=O)OCC)c2ccccc12
inactive: [1] 30.2% | [2] 8.9% | [3] 1% | [4] 12.8% | [5] 15% | [6] -6%

NC(CCS(N)(=O)=O)C(=O)O (stereo unspecified)
inactive: [1] -9.45% | [2] -5.3% | [3] -1.85% | [4] -2.7% | [5] 5.5% | [6] -10.9%

CCN(CC)C(=O)c1ccc(C(C)C)cc1
inactive: [1] 20.4% | [2] 14.8% | [3] 27.9% | [4] 6.6% | [5] 18.3% | [6] 25.8%

C=C1COC(/C=C(\C)CC/C=C(\C)CCl)C1 (stereo unspecified)
inactive: [1] -7.4% | [2] -20.2% | [3] -18.6% | [4] 28.1% | [5] -17.1% | [6] -1.7%

CCCc1cc(=O)[nH]c(=S)[nH]1
inactive: [1] 34.6% | [2] -8.25% | [3] 1.7% | [4] 15.8% | [5] 11.2% | [6] 15.8%

Cc1ccc(C2SCC(=O)N2c2ccc(-c3ccc(-n4c(-c5ccccc5)nc5ccccc5c4=O)cc3)cc2)cc1 (stereo unspecified)
inactive: [1] 14% | [2] 6% | [3] 33% | [4] -0.45% | [5] 45.8% | [6] 55.8%

NC(=O)c1nnn(Cc2ccccc2)c1C(N)=O
inactive: [1] -13.9% | [2] -11.4% | [3] 12.6% | [4] -33.6% | [5] 8% | [6] 3.85%

Nc1ccc(Cl)cc1Cl
inactive: [1] -28.3% | [2] -7.1% | [3] -33.5% | [4] -34% | [5] -0.1% | [6] -21.3%

Cc1nc(C)c(CC#N)s1
inactive: [1] -9.25% | [2] -10% | [3] -1.75% | [4] -15.1% | [5] -2% | [6] 13.7%

CC(C)n1ncc2c(N)ncnc21
inactive: [1] 4.2% | [2] -2.2% | [3] -6.8% | [4] -26.8% | [5] 21.4% | [6] -3.8%

CN1C(=O)N(C)C2(CCN(CCCCCCF)CC2)C1=O
inactive: [1] -10.2% | [2] -19.9% | [3] -34.2% | [4] -6.9% | [5] -18.6% | [6] -29.4%

COC1=NN2C(OC)(c3ccccc3)c3c(-c4ccccc4)sc(-c4ccccc4)c3C2(c2ccccc2)S1 (stereo unspecified)
inactive: [1] 29.4% | [2] 2.1% | [3] 5.15% | [4] 37.6% | [5] 1.9% | [6] 5.5%

N#Cc1nc(Nc2ccc([N+](=O)[O-])cc2)sc1N
inactive: [1] 55.1% | [2] 33.8% | [3] 31.1% | [4] 36.2% | [5] 19.9% | [6] 22.4%

O=C1c2cc(Cl)ccc2-c2c(Cl)cccc21
inactive: [1] 22.9% | [2] -4.95% | [3] -10.9% | [4] 2.05% | [5] 4.05% | [6] -14.9%

O=C(c1ccc(OC(=O)c2ccccc2O)cc1)c1ccc(OC(=O)c2ccccc2O)cc1
inactive: [1] 27.6% | [2] 6.75% | [3] 29.3% | [4] -100% | [5] 8.3% | [6] 15.9%

CC1=NN(C(=O)c2ccncc2)C(=O)C1N=Nc1ccc(F)cc1 (stereo unspecified)
inactive: [1] -4.65% | [2] -10.2% | [3] -7.65% | [4] -5.2% | [5] -7.15% | [6] -4.9%

NC(CO)C(=O)NCC(=O)O (stereo unspecified)
inactive: [1] -29.5% | [2] 5.75% | [3] -30.2% | [4] -79.5% | [5] -18.2% | [6] -23.9%

CCCCSCC(O)c1ccccc1 (stereo unspecified)
inactive: [1] -8.85% | [2] -19.1% | [3] -24.5% | [4] -44.1% | [5] 9% | [6] -2.2%

CCOC(=O)CNC(=O)NC
inactive: [1] 1.25% | [2] 8.15% | [3] -6.75% | [4] -11.7% | [5] -6.25% | [6] 38%

COC(=O)c1ccccc1NC(=O)N(c1ccccc1)c1ccccc1
inactive: [1] 1.35% | [2] -3.45% | [3] 14.4% | [4] -12.2% | [5] 17.8% | [6] -1.55%

CCOc1c[n+](C)c(/C=C/c2ccccc2)s1
inactive: [1] 3.15% | [2] -11.6% | [3] -3.25% | [4] -9.3% | [5] -0.45% | [6] -20.9%
